# Test results as given in PubChem BioAssay (NCI).
# This is part of a sample that, as a whole, favours compounds with a hit. Of some 79,000 tested, about 15% had one in any assay. A number with no mark means an inactive call. Activity calls are given as the source filed them. Cut-off read from the data, not from the text of the source: active = growth inhibition above about 70%; inactive = the rest.
# Assays:
# [1] = NCI Yeast Anticancer Drug Screen. Data for the rad50 strain (AID 155);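 note: 0% = growth of vehicle-only cultures of the same strain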; conditions: S. cerevisiae rad50 strain growth inhibition; at 50.0 µM; active compounds read high
# Procedure, shortened: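 Growth of the mutant yeast was measured after compound exposure and referenced to vehicle-treated cultures.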
# [2] = NCI Yeast Anticancer Drug Screen. Data for the mec2-1 strain (AID 157); conditions: S. cerevisiae mec2-1 strain, at 50.0 µM, active compounds read high
# Procedure, shortened: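 Strain: mec2-1 (DNA repair/cell cycle alteration). Compound exposure, then growth measured; inhibition expressed relative to vehicle.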
# [3] = NCI Yeast Anticancer Drug Screen. Data for the sgs1 mgt1 strain (AID 161);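 note: 0% = growth of cultures given vehicle only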; conditions: S. cerevisiae sgs1 mgt1 strain, at 50.0 µM, active compounds read high
# Procedure, shortened: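 Read-out: growth inhibition vs vehicle controls. Cells: mutant yeast strain deficient in DNA damage repair.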
# [4] = NCI Yeast Anticancer Drug Screen. Data for the cln2 rad14 strain (AID 165);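 note: 0% = growth equal to vehicle treated cultures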; conditions: S. cerevisiae cln2 rad14 strain, at 50.0 µM, active compounds read high
# Procedure, shortened: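 Compounds are applied to the cln2 rad14 yeast strain, and growth is then compared with that of vehicle-treated cultures to give inhibition.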
# [5] = NCI Yeast Anticancer Drug Screen. Data for the bub3 strain (AID 167); conditions: S. cerevisiae bub3 mutant strain, at 50.0 µM, active compounds read high
# Procedure, shortened: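 Whole-cell yeast assay. The mutant strain was incubated with compounds, and growth inhibition was determined by comparison with vehicle-treated cells.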
# [6] = NCI Yeast Anticancer Drug Screen. Data for the mlh1 rad18 strain (AID 175); conditions: S. cerevisiae mlh1 rad18 strain growth inhibition; at 50.0 µM; active compounds read high
# Procedure, shortened: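 Read-out is yeast growth inhibition, calculated against vehicle-only controls. The compound was applied to a strain engineered with DNA damage repair alterations.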
Structure (SMILES),growth inhibition [1],growth inhibition [2],growth inhibition [3],growth inhibition [4],growth inhibition [5],growth inhibition [6]
N=C1N=C(N)C(CCCOc2cc(Cl)ccc2Cl)(CCCOc2cc(Cl)ccc2Cl)C(N)=N1,99% (active),95.5% (active),97.4% (active),98.5% (active),98.9% (active),98% (active)
C[N+]1(C)CCCC(CN2c3ccccc3Sc3ccccc32)C1 (configuration not stated),10.8%,-3.85%,7.85%,-13.4%,5.9%,15.4%
CCS1=C2C(=O)CC(C)(C)CC2=Nc2ccccc21 (configuration not stated),7.2%,-0.15%,18.9%,-8.05%,17.9%,-31.1%
CCNc1ccc(Cl)cc1[N+](=O)[O-],-28.8%,-66.2%,11.9%,-6.95%,-33.4%,-26.6%
COc1cc(OC(=O)/C=C2/CCC(=O)O2)c2c(c1)OC1OC(=O)CC21 (configuration not stated),13.6%,-4.95%,13.8%,-3.4%,-1.9%,15.8%
COc1cc2c(c(OC)c1OC)-c1c(cc3c(c1OC)OCO3)C1OC2C(C)C1C (configuration not stated) (tested in a mixture with another compound),-23.6%,-55%,-9%,-20.4%,-20.6%,-39.2%
COC(=O)Cc1nn2c(nc1=O)sc1ccc3ccccc3c12,-16.7%,-3.05%,3.3%,1.25%,-3.8%,-17.2%
O=C(C[N+]1(c2ccccc2)CCOCC1)c1ccccc1,28.4%,5.6%,-13.8%,4.7%,-4.25%,21.1%
Cc1cc(O)cc2oc(=O)ccc12,-34.4%,-23.4%,-9.9%,-11.7%,-11.7%,-15.2%
CC1(C)c2ccccc2C(=O)c2ccccc21,8.1%,6.65%,2.6%,-4.6%,-2.75%,5.45%
COCCNc1ccc([N+](=O)[O-])cc1[N+](=O)[O-],1.85%,-1.85%,-3.75%,-26.9%,-8.65%,7.1%
O=c1[nH]c(=O)c2nccnc2[nH]1,9.1%,-0.6%,-10.7%,0.75%,5%,5.1%
COC(=O)c1nc(N)[nH]c(=O)c1-c1ccc(Cl)cc1,-9.5%,-21.9%,-10.9%,14.8%,-12.7%,-47.8%
CN(C)CC1CCC(CN(C)C)C1=NO (configuration not stated),13.7%,-2.55%,-4.1%,7.4%,-1.5%,6.45%
Nc1nc(-c2ccc(Cl)c(Cl)c2)cc(-c2cc(-c3ccc(Cl)c(Cl)c3)nc(N)n2)n1,24.9%,2.55%,7.55%,21.6%,4.2%,11%
CCCCCCCCCCCCCCOc1ccc2ccccc2c1,21.5%,6.7%,6.5%,-10.4%,-6.05%,-4%
O=Cc1cccc2c([N+](=O)[O-])cccc12,55.5%,19.5%,32.6%,6.95%,-1.9%,49.5%
O=C(c1ccccc1)[C@H]1Nc2ccc(Cl)cc2[C@H]2c3ccccc3O[C@H]21,33.9%,-6.7%,12.4%,18.8%,-1.45%,2.5%
Cc1cc2c(c3ccccc13)Cc1ccccc1-2,-5.65%,9.2%,-7%,7.35%,15.4%,-13.8%
Cc1cnc(C)c(C(O)c2ccccc2)n1 (configuration not stated),-5.9%,-10.3%,-3.7%,-17.9%,-9.3%,-3.65%
Cc1ccc(S(=O)(=O)OC(c2ccc(Cl)cc2)C(F)(F)F)cc1 (configuration not stated),7.55%,-22.6%,-0.55%,21.9%,3.45%,17.8%

Structure (SMILES),growth inhibition [1],growth inhibition [2],growth inhibition [3],growth inhibition [4],growth inhibition [5],growth inhibition [6]
O=C(O)c1ccc(C2C(=O)N[C@@H]3CCC[C@H]23)cc1 (some centres not stated),-33%,-5.75%,-22.1%,6.05%,-12.9%,-32.1%
COC1C(O)=C2C(=O)OC(C)(O)/C=C/C=C\C=C/C=C/C(c3ccccc3)NC(=O)/C=C/C=C/C=C/C=C/C2(C)C1O (configuration not stated),-1.7%,-14.1%,3.3%,3.55%,-9.3%,4.5%
O=C(O)CCC(=O)NNc1nc2ccccc2s1,22.1%,2%,29.1%,19.8%,-13.2%,44.4%
Nc1ccc2cc3ccccc3cc2c1,12.6%,-20.6%,1.95%,-18%,7.35%,25%
CC(=O)N1Cc2cncnc2C1,-0.8%,5.95%,-2.5%,-17.1%,-0.95%,23.7%
O=C(O)CC(O)c1ccccc1 (configuration not stated),30.8%,13.6%,16.6%,17.1%,-0.95%,18.6%
Nc1cc(Cl)c(N(CCO)C2=NCCN2)c(Cl)c1,3.8%,-3.25%,3.05%,-12.2%,1.3%,-5.75%
Cc1cc(N=Nc2ccc(O)c3ncccc23)c2ccccc2n1,9.5%,6.85%,22.8%,-4.9%,18%,19.1%
CC(=O)Nc1ccc(S(=O)(=O)CCN2C(=O)c3ccccc3C2=O)cc1,-4.55%,-8.85%,12.3%,-62.5%,4.35%,-16.8%
CC(C)(C)C1=CC(=O)CCC1,-37.6%,-31.2%,-16.4%,-8.1%,-26.9%,5.65%
COc1ccc(Cl)cc1NC(=O)c1ccc(C(=O)Nc2cc(Cl)ccc2OC)cc1,-5.85%,7.3%,-10.2%,-22.9%,0.7%,9.5%
CCOC(=O)C(C#N)S(C)(=O)=O (configuration not stated),4.55%,-6.55%,1.9%,-35.3%,-12.1%,-1.6%
CC(=O)OCC1OC(N2C(c3ccccc3)=CC(c3ccco3)C(C#N)=C2S)C(OC(C)=O)C(OC(C)=O)C1OC(C)=O (configuration not stated),0.95%,-11.2%,13.8%,12.7%,2.05%,27.2%
CC(=O)NCc1cccc([N+](=O)[O-])c1,18.4%,-12.9%,27.3%,2.45%,17.7%,13.2%
CCOCC(=O)N[C@H]1CCc2cc(OC)c(OC)c(OC)c2-c2ccc(OC)c(=O)cc21,9.45%,-32.8%,22.4%,-2.6%,9.35%,4%
CCN(CC)CCCNC(Cc1ccccc1)c1ccc(OC)cc1 (configuration not stated),-1.85%,-7.45%,-4.05%,9.05%,-17.6%,-19.8%
CC(=O)OCCC(C)Nc1ccnc2cc(Cl)ccc12 (configuration not stated),-11.7%,-7.45%,6.35%,13.2%,-3.75%,12.2%
CCOC(=O)C(C(O)c1ccc([N+](=O)[O-])cc1)P(=O)(OCC)OCC (configuration not stated),24.3%,-16.4%,-4.7%,5.25%,-10.9%,-20.2%
COc1ccc2nc(NC(=O)C(=O)NNC(=O)c3ccncc3)sc2c1,-24.5%,-24%,-10.1%,21.1%,-22.9%,-14.7%
C=C1C(=O)O[C@H]2C[C@@H]1C(=O)C/C(C)=C/CC/C(C)=C/CC[C@@]2(C)OCSC,18.9%,-5%,39%,26.9%,9.85%,13.7%
CCOC(=O)C1=C(C(=O)C(C)(C)C)C(c2ccc([N+](=O)[O-])cc2)C(C(=O)C(C)(C)C)=C(C(=O)OCC)N1,31.1%,21.4%,9.4%,27.4%,6.2%,14.3%
